Laboratory results reported in ChEMBL document CHEMBL3988442, “University of Dundee, Small-Polar-MMV Screening Library” (2021).
In all, about 48,000 compounds went through this assay and about 13,000 (27%) showed an effect of 50% or more. Some of the results follow.

These compounds were tested on Wolbachia pipientis (assay: Anti-Wolbachia Cell-Based Screen). Conditions: 5 µM.
Type: functional
Set-up: scale not given: in the data most compounds retested in dose-response had high values

| SMILES | Percent Effect [%] |
| --- | --- |
| O=S(=O)(NCCNc1ccc(-n2cccn2)nn1)c1ccccc1 | -3.314 |
| Cc1cc(C)c2nc(CN3CCOCC(O)C3)cc(O)c2c1 (configuration not stated) | -68.16 |
| O=C(O)C(F)(F)F.O=C(c1ccc2[nH]ccc2c1)N1CC[C@@H]2CN(CC3CC3)CCO[C@@H]2C1 | -56.17 |
| C=C1C(C)(C)[C@H]2CC[C@]1(C(=O)N1CCC(n3cc(CCO)nn3)CC1)C2 | 95.18 |
| O=C(NCc1cnc2n1CCN(Cc1cccs1)C2)c1ccno1.O=C(O)C(F)(F)F | -34.76 |
| CC(C)CCN1CCC2(CC1)NCc1ccccc1NC2=O | 110.4 |
| Cc1c(CNC(=O)NCc2cccc(-n3cncn3)c2)cnn1C | -0.3036 |
| COc1cc2c(cc1OC)CN(C(=O)NCC1CCCO1)CC2 (configuration not stated) | 106.4 |
| CCc1ccc(-c2cn(CCSc3ncn[nH]3)nn2)nc1 | 2.471 |
| Cc1nn(C)c(C)c1C1CCCN1CC(=O)NC(C1CC1)C1CC1 (configuration not stated) | 8.112 |
| O=S1(=O)[C@@H](c2ccccc2)[C@H](CO)CN1c1ccccc1 | 106.6 |
| O=C(Cc1cccc(F)c1F)NS(=O)(=O)c1ccc(Cl)cc1F | 16.65 |
| Cc1cccc(CS(=O)(=O)c2nnc([C@@H](N)Cc3ccccc3)o2)c1.Cl | 119.9 |
| O=C(NS(=O)(=O)c1cccc(F)c1)c1ccccc1F | -17.84 |
| C1CCC(c2nc3c(c(N4CCN5CCCC5C4)n2)CCNCC3)C1 (configuration not stated) | -7.963 |
| COCCOc1ncccc1C(=O)Nc1c(C)cnn1CC1CC1 | -11.28 |
| COCCC(=O)N1CCC(c2ccc3c(NC(C)C)n[nH]c3n2)C1 (configuration not stated) | 74.92 |
| Cc1nc(C2CCCN(C(=O)c3ccco3)C2)no1 (configuration not stated) | 13.92 |
| CNC(=O)c1cc(C2CCCNC2)n[nH]1.Cl (configuration not stated) | 96.41 |
| CN(C)C(=O)N1CCN(Cc2noc(Cc3ccccc3)n2)CC1 | -7.499 |
| CCc1nc(C)sc1CN1CC[C@](C)(O)[C@H](C)C1 | 84.46 |
| Cl.Cl.Cn1cnc2c(N3CCOCC3)nc(C3CCNCC3)cc21 | -9.589 |
| O=C(c1cccnc1)N1C[C@@H]2CN(CCN3CCCC3)C(=O)[C@@H]2C1 | -1.372 |

| SMILES | Percent Effect [%] |
| --- | --- |
| CN(Cc1cnn(C)c1)CC1CCCN1c1cccnn1 (configuration not stated) | 108.8 |
| CCOCCC(=O)N1CCCC(c2ncc[nH]2)C1 (configuration not stated) | -13.21 |
| CCCn1cnnc1CN(C)C(=O)C1CCCN(C2CCN(C)CC2)C1 (configuration not stated) | 120.4 |
| CC(C)NC(=O)N1C[C@@H](F)[C@@H](OCc2nc3ccccc3o2)C1 | -6.815 |
| COc1ccc(CC(=O)Nc2c(C)nc(N3CCOCC3)nc2C)cc1 | 11.03 |
| Cn1cnc(S(=O)(=O)N2CCOCC2)c1Cl | -4.923 |
| Cc1ccc(C)c(Oc2ccc(CNC(=O)C3CNC(=O)N3)cn2)c1 (configuration not stated) | -1.964 |
| Fc1cccc(-n2cc(CN3CCCCC3CCn3ccnc3)cn2)c1 (configuration not stated) | -14.22 |
| COc1cccc(-c2noc(C3CCN(Cc4ccncc4)C3)n2)c1 (configuration not stated) | 126.2 |
| CN1CCN(Cc2ccc(Cl)cc2)CC1C(=O)O (configuration not stated) | 102.4 |
| Cc1ccc(C)c(C(O)Cn2cc(Cl)c(=O)[nH]c2=O)c1 (configuration not stated) | 3.012 |
| CCN(Cc1cccc2c1OCO2)CC1CCCO1 (configuration not stated) | -5.577 |
| O=C(CCc1cscn1)N1CCCC(n2ccnc2)C1 (configuration not stated) | -7.112 |
| Cc1ncsc1CN1C[C@@H](O)[C@](O)(CNC(=O)c2ccccn2)C1 | 100.8 |
| COC(=O)CCC(=O)N1CCC2(CN(Cc3ccccc3)C2)C1 | 108.2 |
| CCC[C@@H]1CN(Cc2nnc(-c3cccc(F)c3)o2)C[C@H]1NC(C)=O | -4.818 |
| CSc1ccc(NCC(=O)NCC2CC2)cc1F | -20.57 |
| COC(=O)CC(c1ccccc1)c1oc(C)cc(=O)c1O (configuration not stated) | 9.59 |
| Cc1noc(C)c1CN1CCc2ncc(Cn3cccn3)n2CC1.O=C(O)C(F)(F)F | -5.332 |
| Cc1nsc(N2CCN(CC(=O)NCc3cccnc3)CC2)n1 | 1.2 |
| COCCC1(C(=O)O)CCCN(C(=O)c2cnc3c(c2)CCCC3)C1 (configuration not stated) | 8.826 |
| COc1ccc(C(O)CNC(=O)Nc2cc(C)nn2C)cc1 (configuration not stated) | -16.1 |
| Cc1cc(CN2CCN(C(=O)c3sccc3C3CC3)CC2)on1 | -1.767 |

| SMILES | Percent Effect [%] |
| --- | --- |
| O=C(NC1CCCN(CCc2ccccc2)C1)c1ccccn1 (configuration not stated) | 90.98 |
| CC(C)Cn1nc2ccc(S(=O)(=O)N3CCC(C)CC3)cn2c1=O | 132.8 |
| CCSCCC(=O)NCc1cnn(-c2ccc(F)cc2F)c1 | 1.546 |
| Cc1cn2c(CN(C)C(=O)c3cnc(N)c(Cl)c3)c(C)nc2s1 | 7.837 |
| CC1CCN(C(=O)CSCc2nc(C3CC3)no2)CC1 | 2 |
| O=C(c1ccccn1)N1CC(S(=O)(=O)c2ccc(Cl)cc2)C1 | 113.3 |
| Cc1ccc(CN(C)C(=O)CN2CCOC(Cn3cccn3)C2)o1 (configuration not stated) | 114.2 |
| Cn1cc(CN2CC3(CCN(C(=O)c4cscn4)C3)C2)cn1 | 2.986 |
| CN(Cc1ccncc1)C(=O)Nc1cnn(CC2CCCO2)c1 (configuration not stated) | -18.51 |
| COC(=O)c1ccc(N2CCN(CCC#N)C(C)C2)cc1 (configuration not stated) | 9.254 |
| COc1ccc(OC2CCN(C(=O)C(C)Cn3cccn3)CC2)cc1 (configuration not stated) | -7.925 |
| COc1cccc(C(=O)Nc2ccc(OC3CCN(C)CC3)cc2)c1 | 16.42 |
| CNS(=O)(=O)CCCN1CCCN(Cc2ccccc2)CC1C (configuration not stated) | -3.956 |
| CNC(=O)N1CCC2(CC1)CNc1ccc(F)cc12.Cl | 2.564 |
| CCC1CN(c2nnc(C)c(C)c2C#N)CCO1 (configuration not stated) | -3.23 |
| CCn1cc(S(=O)(=O)N2CCC3(CCCN(CC4CCC4)C3=O)C2)cn1 (configuration not stated) | -1.219 |
| CC(=O)N1C[C@H](NC(=O)c2ccnc(N)c2)[C@@H](C(C)C)C1 | -4.113 |
| CN1CCCC2(C1)CN(C(=O)C1CCCCC1)CCO2 (configuration not stated) | -29.79 |
| CCOCC1CN(C(=O)c2cccs2)Cc2cnn(CC3CC3)c21 (configuration not stated) | 108.8 |
| Cc1cc(C(=O)N2C[C@@H](C(=O)O)[C@H](c3ccccc3C)C2)c(C)o1 | -7.74 |
| Cn1nnc2c1CCN(Cc1ccoc1)C2COCc1ccccc1.O=C(O)C(F)(F)F (configuration not stated) | 14.93 |
